This note sets out measurements from PubChem BioAssay (Tox21).

Records with an inconclusive call do not appear. Unmarked numbers belong to inactive results. Active and inactive are the calls of the source. Unless noted, the call rests on the fitted dose curve; in most records, active means well fitted curve in the direction sought with a large enough effect in the repeat runs; inconclusive means weak or mixed curves; inactive means no such curve, though single readings can be large; an effect the other way counts as inactive or inconclusive.

Experiment [1] in a line: qHTS assay to identify aromatase inhibitors - cell viability counter screen (AID 743084).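 Further: cells stimulated with testosterone during compound exposure; nearly all actives have a fitted effect of over 55% in size.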 On the technique in general: qHTS replaces the single test concentration by a dilution series.
The target of experiment [2] is Aryl hydrocarbon receptor (Homo sapiens) (UniProt P35869). Kind of experiment: qHTS assay to identify small molecule that activate the aryl hydrocarbon receptor (AhR) signaling pathway (AID 743085). Further: nearly all actives have a fitted effect of over 15% in size. Further: potency means the concentration at half of the fitted maximal effect.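 On activation: HG2L7.5c1 human HepG2 liver cells with stably integrated DRE-driven firefly reporter; series mostly up to about 70 µM.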 The procedure, abridged:
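24 h compound exposure, 37C, HepG2-derived HG2L7.5c1 cells with DRE-responsive luciferase. Readouts: fluorescence viability, then luminescence at room temperature after 30 min.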

Experiment [3] in a line: qHTS assay to identify small molecule that activate the aryl hydrocarbon receptor (AhR) signaling pathway - cell viability counter screen (AID 743086).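 Further: HepG2 liver cells carrying the AhR DRE luciferase reporter; series mostly up to about 70 µM; nearly all actives have a fitted effect of over 45% in size.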 The procedure, abridged:
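Cytotoxicity counter screen: CellTiter-Fluor signal (30 min, 37 C) in 4000 HepG2 cells/well carrying the DRE-luciferase reporter, following 24 h compound exposure at 37 C.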

Experiment [4] deals with Peroxisome proliferator-activated receptor gamma (Homo sapiens) (UniProt P37231). Kind of experiment: qHTS assay to identify small molecule agonists of the peroxisome proliferator-activated receptor gamma (PPARg) signaling pathway (AID 743094; active means well fitted activation curve with a large enough effect in the signal ratio in the repeat runs, not every such curve was filed as active; the % refers to the signal ratio). The procedure, abridged: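 Quantitative HTS agonist mode: stable HEK293H line with UAS-beta-lactamase reporter under PPARg control, 17 h compound exposure at 37C, fluorescence after 1 h FRET substrate loading at room temperature.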
Chain of Peroxisome proliferator-activated receptor gamma (Homo sapiens) (P37231 whole entry, looked up): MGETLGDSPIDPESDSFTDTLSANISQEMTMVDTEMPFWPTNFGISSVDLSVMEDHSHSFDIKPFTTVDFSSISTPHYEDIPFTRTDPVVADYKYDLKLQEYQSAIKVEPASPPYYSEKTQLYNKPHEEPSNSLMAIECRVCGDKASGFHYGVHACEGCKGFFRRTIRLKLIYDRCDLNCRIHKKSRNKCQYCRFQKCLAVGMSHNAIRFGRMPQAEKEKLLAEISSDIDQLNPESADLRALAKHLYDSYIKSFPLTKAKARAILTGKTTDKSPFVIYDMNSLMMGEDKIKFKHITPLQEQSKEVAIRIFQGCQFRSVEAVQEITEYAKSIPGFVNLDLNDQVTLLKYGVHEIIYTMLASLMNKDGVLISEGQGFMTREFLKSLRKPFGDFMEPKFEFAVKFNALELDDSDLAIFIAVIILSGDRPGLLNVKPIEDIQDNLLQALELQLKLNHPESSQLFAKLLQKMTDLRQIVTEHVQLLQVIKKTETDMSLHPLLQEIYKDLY

Experiment [5] has the same target. Kind of experiment: qHTS assay to identify small molecule antagonists of the peroxisome proliferator-activated receptor gamma (PPARg) signaling pathway (AID 743191; calls by dose curve; further: series mostly up to about 63 µM; nearly all actives have a fitted effect of over 30% in size). The gist of the method:
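Beta-lactamase reporter under UAS control in HEK293H PPARg-bla cells; compound treatment 17 h at 37C. Read-out: fluorescence intensity after 1 h room-temperature incubation with LiveBLAzer B/G FRET substrate.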

Experiment [6] can be described thus: qHTS assay to identify small molecule antagonists of the peroxisome proliferator-activated receptor gamma (PPARg) signaling pathway - cell viability counter screen (AID 743194). Further: nearly all actives have a fitted effect of over 55% in size. The gist of the method: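 Viability was measured as CellTiter-Glo luminescence in GeneBLAzer PPARg UAS-bla HEK293H cells. These cells had been exposed 17 h at 37 C to compounds together with rosiglitazone at 50 nM final, with the beta-lactamase readout taken in the same wells.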

Experiment [7] in a line: qHTS assay for small molecule agonists of the antioxidant response element (ARE) signaling pathway (AID 743202; active means well fitted activation curve with a large enough effect in the signal ratio in the repeat runs, not every such curve was filed as active; the % refers to the signal ratio). The procedure, abridged:
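Quantitative high-throughput format in HepG2 cells bearing an integrated ARE-beta-lactamase reporter. Compound exposure lasted 16 h at 37 C, and fluorescence was read 2 h after adding LiveBLAzer B/G substrate at room temperature.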

Experiment [8] can be described thus: qHTS assay for small molecule agonists of the antioxidant response element (ARE) signaling pathway - cell viability counter screen (AID 743203; calls by dose curve; further: nearly all actives have a fitted effect of over 55% in size). The procedure, abridged: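 Seeded at 2,000 cells/well, ARE-bla HepG2 cells were incubated 5 hrs before compound addition. After 16 hrs of treatment at 37C with 5% CO2, CellTiter-Glo reagent was added and luminescence read 30 min later.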

The nature of experiment [9]: qHTS assay for small molecule activators of the heat shock response signaling pathway - cell viability counter screen (AID 743209). Further: nearly all actives have a fitted effect of over 50% in size. The procedure, abridged: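 First, HSE-bla HeLa cells were seeded at 1500 cells/well and kept overnight at 37 C. Next, compounds were pinned in and incubated 5 h. After the FRET substrate step, CellTiter-Glo was added and luminescence read 30 min later.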

Experiment [10] is described as follows: qHTS assay for small molecule activators of the heat shock response signaling pathway (AID 743210; active means well fitted activation curve with a large enough effect in the signal ratio in the repeat runs, with a control signal flat, not every such curve was filed as active; the % refers to the signal ratio;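 further: HeLa cells with beta-lactamase reporter driven by heat shock elements; series mostly up to about 63 µM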). The procedure, abridged:
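HeLa HSE-bla cells, overnight plating; cpd in DMSO 5 h, 37 C; LiveBLAzer B/G FRET substrate 2.5 h RT; fluorescence intensity read.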

Chain of Aryl hydrocarbon receptor (Homo sapiens) (P35869 whole entry, looked up): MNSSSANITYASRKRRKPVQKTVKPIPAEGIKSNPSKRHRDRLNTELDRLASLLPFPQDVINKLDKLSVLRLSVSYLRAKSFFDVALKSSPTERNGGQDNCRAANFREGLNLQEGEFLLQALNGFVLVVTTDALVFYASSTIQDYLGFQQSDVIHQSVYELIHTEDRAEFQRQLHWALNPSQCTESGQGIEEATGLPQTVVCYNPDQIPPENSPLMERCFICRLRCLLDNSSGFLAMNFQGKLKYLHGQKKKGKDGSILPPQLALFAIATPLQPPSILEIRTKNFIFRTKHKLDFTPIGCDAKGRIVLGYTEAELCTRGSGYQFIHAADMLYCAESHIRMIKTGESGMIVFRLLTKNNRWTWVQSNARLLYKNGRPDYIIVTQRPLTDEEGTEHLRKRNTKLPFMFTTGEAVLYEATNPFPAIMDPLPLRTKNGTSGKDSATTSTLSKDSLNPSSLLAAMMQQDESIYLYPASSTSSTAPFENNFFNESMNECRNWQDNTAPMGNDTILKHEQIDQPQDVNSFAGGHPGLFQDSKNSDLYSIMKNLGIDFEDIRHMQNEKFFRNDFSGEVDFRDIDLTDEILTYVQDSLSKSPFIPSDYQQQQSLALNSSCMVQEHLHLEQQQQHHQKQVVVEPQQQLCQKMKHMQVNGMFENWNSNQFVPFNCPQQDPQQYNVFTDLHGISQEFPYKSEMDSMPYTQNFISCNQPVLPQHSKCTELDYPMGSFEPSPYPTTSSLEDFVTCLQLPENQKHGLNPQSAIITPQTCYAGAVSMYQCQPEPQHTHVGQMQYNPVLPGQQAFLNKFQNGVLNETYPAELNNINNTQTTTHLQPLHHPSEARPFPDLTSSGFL

For the molecule `O=C(O)c1ccccc1C(=O)OCc1ccccc1`, the Potency entry in experiment [1], in experiment [2], in experiment [3], in [5] and in experiment [7] was “inactive” throughout. Moreover, the outcome in [4], in experiment [6], in [8] and in experiment [9] was inactive.

As for `NC(Cc1c[nH]c2ccccc12)C(=O)O` (stereo not drawn), the Potency entry in [1], in experiment [3], in experiment [5] and in experiment [7] was “inactive” in each case. The Potency in [2] is 21.2 µM (active). In addition, the molecule was classed as inactive in experiment [4], in [6], in experiment [8], in [9] and in experiment [10].

`CCOc1ccc(NC(=O)OC(C)C)cc1OCC`: the Potency entry in [1], in experiment [2], in [3], in [5] and in experiment [7] was “inactive” throughout. In addition, the molecule was classed as inactive in [4], in experiment [6], in [8], in experiment [9] and in [10].

Consider `CCOC(=O)CCCCCCCCC(=O)OCC`, for which the Potency result in experiment [1], in [2], in experiment [3], in [5] and in [7] was “inactive” in each case. Also, the result in experiment [4], in experiment [6], in experiment [8] and in experiment [9] was inactive.

`FC(F)(F)/C(=N\OCC1OCCO1)c1ccc(Cl)cc1`: the Potency entry in experiment [1], in experiment [2], in [3], in [5] and in experiment [7] was “inactive” each time. The molecule was called inactive in [4], in experiment [6], in [8], in experiment [9] and in experiment [10].

As for `CCCCCC1Nc2cc(C(F)(F)F)c(S(N)(=O)=O)cc2S(=O)(=O)N1` (stereo not drawn), the Potency result in experiment [1], in experiment [2], in experiment [3], in [5] and in experiment [7] was “inactive” throughout. For the same molecule, the outcome in experiment [4], in [6], in [8], in [9] and in [10] was inactive.

`C=C[Si](C)(C)O[Si](C)(C)C=C`: the Potency entry in experiment [1], in experiment [2], in experiment [3], in experiment [5] and in experiment [7] was “inactive” throughout. The call in experiment [4], in [6] and in experiment [8] was inactive.

In the case of `COCC(=O)Nc1c(I)c(C(=O)NCC(O)CO)c(I)c(C(=O)N(C)CC(O)CO)c1I` (stereo not drawn), the Potency entry in experiment [1], in experiment [2], in [3], in experiment [5] and in [7] was “inactive” each time. Further, the molecule was called inactive in experiment [4], in experiment [6] and in experiment [8].

`Nc1cc(C(=O)O)ccc1Cl`: the Potency entry in [1], in experiment [2], in [3], in experiment [5] and in [7] was “inactive” throughout. Besides, the molecule was classed as inactive in [4], in [6], in experiment [8] and in experiment [9].

With `Cc1nc([N+](=O)[O-])cn1-c1ccc([N+](=O)[O-])cc1`, the Potency entry in experiment [1], in experiment [2], in [3], in experiment [5] and in experiment [7] was “inactive” throughout. The outcome in [4], in experiment [6], in experiment [8], in experiment [9] and in experiment [10] was inactive.

Regarding `CCN(CCO)c1cccc(C)c1`, the Potency entry in experiment [1], in [2], in experiment [3], in [5] and in experiment [7] was “inactive” each time. The molecule was classed as inactive in experiment [4], in experiment [6], in [8], in experiment [9] and in experiment [10].

For the molecule `CC(=O)OCC(=O)[C@@]1(O)[C@H](OC(C)=O)C[C@H]2[C@@H]3CCC4=CC(=O)C=C[C@]4(C)[C@@]3(F)[C@@H](O)C[C@@]21C`, the Potency entry in [1], in [2], in experiment [3], in experiment [5] and in experiment [7] was “inactive” in each case. The outcome in experiment [4], in experiment [6] and in experiment [8] was inactive.

On to `F[Si-2](F)(F)(F)(F)F`, for which the Potency result in experiment [1], in experiment [2], in [3], in [5] and in [7] was “inactive” each time. The call in experiment [4], in experiment [6], in experiment [8], in [9] and in experiment [10] was inactive.

Regarding `CCCCC[Si](OCC)(OCC)OCC`, the Potency entry in [1], in experiment [2], in [3], in experiment [5] and in experiment [7] was “inactive” each time. Moreover, the outcome in experiment [4], in experiment [6], in [8], in experiment [9] and in experiment [10] was inactive.

`CCOC(=O)OCC/C(SC(=O)OCC)=C(\C)N(C=O)Cc1cnc(C)nc1N`: the Potency result in experiment [1], in experiment [2], in experiment [3], in experiment [5] and in experiment [7] was “inactive” in each case. Also, the call in [4], in experiment [6], in experiment [8], in experiment [9] and in [10] was inactive.

Regarding `CC(C)C(=O)c1ccccc1`, the Potency result in experiment [1], in experiment [2], in experiment [3], in experiment [5] and in [7] was “inactive” throughout. For the same molecule, the call in experiment [4], in experiment [6], in [8], in [9] and in experiment [10] was inactive.

Regarding `COc1ccc(/C=N/NC(=O)c2ccncc2)cc1OC`, the Potency result in experiment [1], in experiment [3], in [5] and in experiment [7] was “inactive” each time. In addition, the Potency in experiment [2] was 2.66 µM (active). Besides, the molecule was called inactive in experiment [4], in [6], in [8] and in [9].

In the case of `C=CC(C)(O)CC/C=C(\C)CC` (stereo not drawn), the Potency result in [1], in experiment [2], in experiment [3], in experiment [5] and in experiment [7] was “inactive” throughout. In addition, the call in experiment [4], in experiment [6], in [8], in [9] and in experiment [10] was inactive.

As to `OC(CCN1CCCCC1)(c1ccccc1)c1ccccc1`, the Potency entry in [1], in experiment [3], in [5] and in experiment [7] was “inactive” each time. In addition, in [2], the Potency is 21.1 µM (active). The molecule was classed as inactive in experiment [4], in experiment [6], in [8], in [9] and in experiment [10].

As to `Cc1ccccc1C(=O)N1CC/C(=N\OS(=O)(=O)O)c2ccc(Cl)cc21`, the Potency result in experiment [1], in experiment [2], in experiment [3], in experiment [5] and in [7] was “inactive” in each case. Further, the result in experiment [4], in experiment [6], in experiment [8] and in experiment [9] was inactive.

On to `CC(C)CCO`, for which the Potency entry in [1], in [2], in experiment [3], in [5] and in experiment [7] was “inactive” in each case. The result in [4], in experiment [6], in experiment [8], in experiment [9] and in experiment [10] was inactive.

On to `NC(=O)NC(=O)Cc1ccccc1`, for which the Potency result in [1], in [2], in [3], in experiment [5] and in experiment [7] was “inactive” in each case. The molecule was called inactive in [4], in experiment [6], in experiment [8], in experiment [9] and in [10].

Consider `CC1=CC[C@H](CC=O)C1(C)C`, for which the Potency entry in experiment [1], in experiment [2], in experiment [3], in experiment [5] and in [7] was “inactive” each time. Moreover, the molecule was called inactive in experiment [4], in experiment [6], in experiment [8] and in experiment [9].

On to `CCC(O)C(C)(C)C` (stereo not drawn), for which the Potency result in experiment [1], in [2], in experiment [3], in experiment [5] and in experiment [7] was “inactive” in each case. Moreover, the result in [4], in [6], in experiment [8], in [9] and in experiment [10] was inactive.

For the molecule `CNC(=O)NC`, the Potency result in [1], in experiment [2], in experiment [3], in [5] and in [7] was “inactive” each time. For the same molecule, the outcome in [4], in experiment [6], in experiment [8], in experiment [9] and in experiment [10] was inactive.

On to `CC(=O)Nc1ccc(C)cc1`, for which the Potency entry in [1], in experiment [2], in [3], in [5] and in experiment [7] was “inactive” each time. The molecule was called inactive in experiment [4], in [6], in experiment [8], in [9] and in experiment [10].
